Data on 39 compounds can be found in PubChem BioAssay (NCI).

The panel holds about 79,000 compounds, 15% with a hit somewhere; the sample as a whole holds those more often. Unmarked numbers belong to inactive results. Active and inactive are the calls of the source. Cut-off read from the data, not from the text of the source: active = growth inhibition above about 70%; inactive = the rest.

One experiment in a line: NCI Yeast Anticancer Drug Screen. Data for the sgs1 mgt1 strain (AID 161).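 Note: 0% = growth of cultures given vehicle only.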 Conditions: S. cerevisiae sgs1 mgt1 strain, at 50.0 µM, hits give high values. Put shortly: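 Growth of a repair-deficient yeast mutant was monitored after compound treatment and expressed as inhibition relative to vehicle-treated cultures.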
Consider `C/C(=N\NC(=S)SCc1ccccc1)c1ccccn1`, for which the growth inhibition is 86.2% (active).
As to `CC[C@@]1(O)C(=O)OCc2c1cc1n(c2=O)Cc2cc3c(N)cccc3nc2-1`, the growth inhibition is 19.9%.
Turning to `CN(C)c1ccc(Sc2ccc3nc(N)nc(N)c3c2)cc1`, the growth inhibition was 60%.
Take `CC(=O)OCCOCNC(=S)N/N=C(\C)c1cnccn1`: the growth inhibition is 72.7% (active).
Consider `COc1cc(C2SCC(=O)N2c2ccc(-c3ccc(-n4c(-c5ccccc5)nc5ccccc5c4=O)cc3)cc2)cc(OC)c1OC` (stereo not given), for which the growth inhibition was 21.6%.
In the case of `O=C(NNc1ccnc2cc(Cl)ccc12)/C(=C\c1ccccc1Cl)NC(=O)c1ccccc1`, the growth inhibition is 73% (active).
Consider `CSC(=S)Nc1cccc(C)n1`, for which the growth inhibition is 45%.
Consider `O=C(/C=C\c1ccc(Cl)cc1Cl)c1cccs1`, for which the growth inhibition is 10.2%.
For `CN(C)c1ccc(C(C#N)=C(C#N)C#N)cc1`, the growth inhibition was 73.2% (active).
On to `COc1cc(/C=C2\CCc3ccccc3C2=O)cc(OC)c1OC`, for which the growth inhibition is 56.8%.
Turning to `CC(C)/C(Cl)=N\OC(=O)Nc1cccc(Cl)c1`, the growth inhibition is 85.2% (active).
Still for that read-out and setting: in the case of `CC1(C)[C@@H]2CC[C@]1(C)[C@H](OC(=O)CSC#N)C2` it was 98.6% (active); in that of `NNC(=O)CCc1ccc2ccc3ccccc3c2c1`, 20.1%; in that of `COc1ccc(/C(C)=N/OC(=O)c2c(-c3ccccc3Cl)noc2C)cc1CN1CCOCC1`, 74.4% (active).
Regarding `C=CC(C)(O)CCC1C(=C)C(O)CC2C(C)(C)CCCC12C` (stereo not given), the growth inhibition was 80.5% (active).
Take `S=C(Nc1ccc(Cl)c(Cl)c1)SCc1ccc2c(c1)OCO2`: the growth inhibition was 89.6% (active).
On to `COc1cc(C2C3=C(COC3=O)Oc3cc4c(cc32)OCO4)ccc1O` (stereo not given), for which the growth inhibition is 22.4%.
For the compound `Nc1nc(-c2cccnc2)cc(-c2cc(-c3cccnc3)nc(N)n2)n1`, the growth inhibition is 0.15%.
Same read-out and setting: as for `COC1=CC(=O)C2C(C1=O)C(c1ccc(Cl)cc1)[C@@H]2C` (stereo not given in full), the figure is 92% (active); as for `c1ccc(-c2nc3cccnc3s2)cc1`, 13.6%; as for `CCCN(CCC)CC(O)c1cc(-c2ccc(Cl)cc2)nc2c(C)c(Cl)ccc12` (stereo not given), 98.5% (active).
As to `O=C(Nc1ccccc1)OCCc1ccc(Cl)c(Cl)c1`, the growth inhibition was 75.8% (active).
Still for that read-out and setting: as for `CC(O)C(O)C(O)C(/C=N\Nc1ccccc1)=N/Nc1ccccc1` (stereo not given), the figure is 95.5% (active); as for `C#CCCCc1ccccc1`, 63.6%.
On the same count and under the same terms, in the case of `CC(=O)Cc1ccc[cH-]1.[Fe+2].c1cc[cH-]c1` it was 86.8% (active); in that of `Cc1cc(I)ccc1N`, 89.3% (active).
With `FC(F)(F)c1cc(NC(=S)N2c3ccccc3-n3cccc3C2c2cccnc2)cc(C(F)(F)F)c1` (stereo not given), the growth inhibition was 44.5%.
`CC(C(=O)N1C(=O)N(C(=O)[C@H](C)C(O)c2ccccc2)[C@H](c2ccccc2)[C@H]1c1ccccc1)[C@@H](O)c1ccccc1` (stereo not given in full): the growth inhibition was 83.4% (active).
In the case of `Oc1cccc2c(Cl)ccnc12`, the growth inhibition is 93.8% (active).
Take `O=C1C=CC(=C(c2ccccc2)c2ccccc2)c2ccccc21`: the growth inhibition is 6.15%.

A further experiment in a line: NCI Yeast Anticancer Drug Screen. Data for the CLN2oe strain (AID 163).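 Note: 0% = growth of vehicle-only control cultures.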 Conditions: S. cerevisiae CLN2oe strain, at 1.2 µM, hits give high values. In short, it runs like this: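 Yeast cells carrying a defined cell-cycle control alteration were exposed to test compounds. Growth inhibition was scored against vehicle-treated control cultures.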
Turning to `CC[C@@]1(O)C(=O)OCc2c1cc1n(c2=O)Cc2cc3c(N)cccc3nc2-1`, the growth inhibition was 25%.
In the case of `CN(C)c1ccc(Sc2ccc3nc(N)nc(N)c3c2)cc1`, the growth inhibition is 17%.
Still for that read-out and setting: in the case of `CC(=O)OCCOCNC(=S)N/N=C(\C)c1cnccn1` it was 8%; in that of `COc1ccc(C2c3cc4c(cc3OC(C)(O)C2C)OCO4)c(OC)c1` (stereo not given), -6%; in that of `COc1ccc(Br)c(C(=O)Sc2nnnn2-c2cccc(Cl)c2)c1`, 6%.
With `COc1ccc(-c2cn(-c3ccc(I)cc3)c3ncnc(N)c23)cc1`, the growth inhibition is -7%.
For `COc1cc(/C=C2\CCc3ccccc3C2=O)cc(OC)c1OC`, the growth inhibition is 13%.
Turning to `CC(C)/C(Cl)=N\OC(=O)Nc1cccc(Cl)c1`, the growth inhibition is -4%.
Turning to `CC1(C)[C@@H]2CC[C@]1(C)[C@H](OC(=O)CSC#N)C2`, the growth inhibition is -3%.
As for `COc1ccc(/C(C)=N/OC(=O)c2c(-c3ccccc3Cl)noc2C)cc1CN1CCOCC1`, the growth inhibition is -12%.
For `C=CC(C)(O)CCC1C(=C)C(O)CC2C(C)(C)CCCC12C` (stereo not given), the growth inhibition was -8%.
With `S=C(Nc1ccc(Cl)c(Cl)c1)SCc1ccc2c(c1)OCO2`, the growth inhibition is -4%.
For the compound `COc1cc(C2C3=C(COC3=O)Oc3cc4c(cc32)OCO4)ccc1O` (stereo not given), the growth inhibition was 0%.
On the same count and under the same terms, in the case of `S=C(Nc1ccc(Cl)cc1)SC1CCCCC1` it was -2%; in that of `c1ccc(-c2nc3cccnc3s2)cc1`, 0%; in that of `O=[N+]([O-])c1cc(CCl)ccc1CCl`, 10%.
As for `COc1ccc(/C=C2\SC(=S)N(/C=C/c3nc4ccccc4[nH]c3=O)C2=O)cc1OC`, the growth inhibition was -17%.
Still for that read-out and setting: as for `C#CCCCc1ccccc1`, the figure is -7%; as for `CC(=O)Cc1ccc[cH-]1.[Fe+2].c1cc[cH-]c1`, 4%.
As for `FC(F)(F)c1cc(NC(=S)N2c3ccccc3-n3cccc3C2c2cccnc2)cc(C(F)(F)F)c1` (stereo not given), the growth inhibition is -3%.
Take `CC(C)(CN1CCCCC1)C(=O)CC(SCCS(=O)(=O)O)c1ccc(Br)cc1` (stereo not given): the growth inhibition was 2%.
Turning to `C[Si](C)(C)CNC(=O)OCc1ccccc1`, the growth inhibition is -3%.
`Oc1cccc2c(Cl)ccnc12`: the growth inhibition is 52%.
As to `O=C1C=CC(=C(c2ccccc2)c2ccccc2)c2ccccc21`, the growth inhibition was -1%.
As to `S=C(S)NN1CCOCC1`, the growth inhibition was 57%.
